In all, about 59,000 sequences were measured (the read-out: median about -0.00055, lowest 2% from about -2 on). The entries come from a sample that favours the lowest values as a whole.
Assay: Identification of proteins required for the processing of the EWS-FLI1 nascent transcript;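 also: robust z of luciferase light less the median z of siRNAs with the same seed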
Settings: TC32 Ewing sarcoma NR0B1-luc vs CMV-luc (EWS-FLI1 target promoter against control promoter), 48 h; screened at 20 nM (by protocol)
Method: Ewing sarcoma (ES) cells depend on the EWS-FLI1 fusion transcription factor for cell survival. Using an assay of EWS-FLI1 activity and genome-wide siRNA screening we have identified proteins required for the processing of the EWS-FLI1 nascent transcript. Parallel genome-wide siRNA-mediated RNAi screens were conducted in Ewing sarcoma TC32 cell lines expressing a luciferase (luc) reporter protein driven by either the promoter of the EWS-FLI1 target gene NR0B1 (TC32-NR0B1-luc) or the CMV promoter (TC32-CMV-luc). Luciferase activity was assessed 48 hours post siRNA-transfection.
Twenty microl of serum-free media containing Lipofectamine RNAiMax (0.05 microl) was added to wells containing siRNA (0.8 pmol). Lipid and siRNA were allowed to complex for 45 min at ambient temperature before addition of 600 cells in RPMI-1640, 20% FBS to yield final transfection mixtures containing 20 nM siRNA in RPMI-1640, 10% FBS. Luciferase expression was measured using OneGlo (Promega, Madison, WI). The genome-wide screening campaign was conducted using Ambion's human genome library version 4.1 (Ambion, Austin TX). This library targets approximately 21000 human genes, three siRNAs per gene. Each siRNA is arrayed in an individual well of a 384-well plate. Parallel transfections were conducted in TC32-NR0B1-luc and TC32-CMV-luc cell lines and luciferase expression (OneGlo, Promega) was assayed 48 h later on a PerkinElmer Envision 2104 Multilabel plate reader (PerkinElmer, Waltham, MA). Qiagen's AllStars Negative control was incorporated on all screening plates for normalization (16 wells per plate). Qiagen, Germantown, MDsiGL4 was incorporated as a positive transfection control (16 wells per plate) on all plates. […] The raw luciferase data for the NR0B1- and CMV-luc screens were normalized and z-score-MAD transformed using standard methods (Chung et al., 2008). The miRNA-like seed sequence of every siRNA was determined and the median z-score for all siRNA sequences with the same seed sequence was calculated. This z-score was subtracted from the z-score associated with each siRNA with that seed sequence to generate a seed-adjusted z-score value (Z) that was used when the results for the three siRNAs corresponding to each gene were compared (Marine et al., 2012)

Sequence | seed-corrected z-score
AAUGGUCUUGUGAAUGGUC against LSM12 | -2.08
UUGUAGUACAUUAACCUUG against ANKRD26 | 0.963
AAAAACAACAGAAGCAUGC against TSPAN8 | 0.399
UUCGAUAGUCUGUUUCUGC against SLK | -2.56
UCUUCGUAGAUGACAUUCC against ERO1A | 0.442
UAGUCGUCAAGCACUUGGU against SFTPB | -0.3
UUCUGCAUCAUAAUUGUCG against ADPRHL1 | -0.679
UUCUUUAUUGAGUGCAUGG against KLK6 | -1.38
UUCUCUAUCUCAUGAAUCC against RAB19 | 0.0141
AGACUGAGCAGUAGGACUC against SLC35E4 | -2.41
UUCCUUCCUACUCAGGGUC against S100A5 | -2.25
UUGGGUUGGAAGUCCACUG against SF3A1 | -2.15
UUAGAGUUGGUGAUGAGCA against GALK1 | 1.7
UCGUCUAUUGAUGAUGUCG against AQR | -2.1
UUAGUUGAGGGUGAUCCCG against MXRA5 | 0.422
AAUGUAUCAAGUAUGUCGG against C16orf62 | -2.25
UUCAGGGCAUUUAAAGGGC against ZNF629 | -0.898
ACCAUUGUCAUUGCCUUGC against 1-Mar | -1.24
UGCUUUUAGAAAGUCCAUG against HAUS1 | -0.637
UGCUUGCUCGCAAAAGUCC against TSHZ1 | 0.387
UGUAUUUGAAGACUUUCCC against ZNF485 | 0.182
UUUGGUCCAAAUUCACUCC against C2orf76 | -2.66

Sequence | seed-corrected z-score
AAGGAUAUGAAGGUAAUUC against ZNF518A | -0.0667
UAUCCAUUUUCCUCUAUCC against FGF10 | -0.261
UGUUGUAGUGGGCCAGACG against HIST1H2BG | -2.35
UCUUCUCUAAGUCUAGGUC against POM121 | 0.532
UUUGUUGGAACCCAAGAGC against BLID | -2.2
UGCUGUUCUGUGCUGUUCC against ARID5A | -2.31
AAAGGUGCAGAAGUUCUGU against LOC646484 | -1.37
AAUCUCUCGGUUUCGAUUC against HYKK | 1.15
UUGCCGUAGACAGCAUGGG against GPR173 | -0.733
UCCGUUAUAAACAAACAGG against ITGA11 | -0.259
AUCCUUCUUGAAGUCGGCG against OAF | 2.26
UUUGUUUCUACCAUUCCCA against PPIL1 | -2.34
UCUGCUCCCACAAUGAAAC against RPLP0 | -2.42
UAAAGGUUGAGAAACUUGA against PRPF38A | -2.42
UUCUUUACAACUAUCCGAG against FBXO5 | 2.48
UUCAGCACAGAGAAAUUCG against SHISA2 | 1.31
UUUCAUCUCCAUCCGGUAG against JPH3 | -0.755
UCUCUCAUCAAUAUGCUCU against MTHFD2 | 0.352
UUUGUAAUCAUACGGACAG against ZFAND5 | 0.868
UUGCAGAUCUUUUCGCACC against S100A9 | -0.59
UUAAUCGGCACAGCUGUUC against RSBN1 | -0.543
AUAGGUUCCUGUCUGUUGG against PYCRL | 0.415

Sequence | seed-corrected z-score
UCUUCGUCCACAUUGGUUC against EPG5 | -11.6
UGAAUCAAAUGAUCUGACC against RAB9A | 0.786
AACCUGGUAAGUCUCGAUG against PPP2R2B | -0.459
UAGCCAUUCUCGCUCAUGC against AZU1 | 0.88
UCUGAAUCCACUAACACUG against TMEM87B | -0.0559
UAGGGCGCAAGGGUAUGUG against SPDYE3 | -0.136
UCCGUGCACAUCUUAUAGG against HMG20B | 0.0817
AAAGUAGUCACCUGGACCA against ODF3 | -2.14
AUCUUUGUUGCGGAGACUG against OR2T34 | -0.514
UGUUGUCAAAGAGUGAUUC against SLC2A13 | -2.46
UCUGGUUCUUGUGCUCUUC against INO80B | -2.05
UUAUAGUAUGCAGGAAUGG against FAM150B | -1.67
AAAUGUGAACCUGUGCUUG against MTUS2-AS1 | 1.42
AUAGUCACAAAUGAAUCCG against PLS3 | 0.171
UUUUCCACAACCGUAGUCA against GOLGA8G | 0.524
AUAGAUACCUAGGUCAACC against NEU3 | 0.24
ACUCUUAUCAGGCACAUCC against IMPAD1 | -0.93
AAUCUGAGAACAGACCGUG against MXD4 | 1.77
UCUUUGAGAAUGUCAAGCU against TIMM44 | 0.11
UCACGAACAUGUUGCAAGG against KRIT1 | -0.0242
UUGGAUUGGCGCUAUGUUC against ANKRD20A18P | -0.888
AUAGGGCACAUCUUGUAGG against CSDC2 | 0.0846

Sequence | seed-corrected z-score
UCCGUAUCCAGCUCGUCCU against NXNL1 | -1.17
AUGCUUAUAGUUGUUCUUC against POU1F1 | -2.19
AUAUGCUUCACAGUUCUAG against MMP1 | -2.83
AUAUCUACGAUCUAUAUCU against LOC645553 | 0.695
AAUGUGGUUGAGCUGAUCC against MAPK3 | -2.13
UACCCAUCCGCAUCACUGC against CD320 | 0.0894
UUCCUCAAAACUGCAGACU against LOC729451 | -0.00746
AUGACUUUUAGUGUAAUCC against LOC439994 | -2.2
UUUUAUUCCCUGUAUCAUG against ZNF619 | -2.89
AGCUUGGAGAGUUUAGCCC against SLC46A1 | 0.256
UCUGCGGAAACUUUGGUGG against CDH11 | -0.023
UAUGCGCUUUGAGACUAGC against ZNF236 | -0.344
UCUCUAUCAGUUCUCUUGG against RBM20 | -0.358
AUUCGGAUUUGGGUCGUGC against PCDHGB2 | 0.36
UCAACCUUUACUGAAGGCC against ARNTL | -0.133
UCGGUUGCGAAUCAGAAUC against NOTCH2 | -2.01
UCGCUGAUGAGGAUCUUCC against KCNA10 | -0.144
UUAUCUAUACAAAGCAGAC against KLRC3 | -0.377
UGUGGAUUUUGGAUGCAGC against XKR5 | -0.21
UGUAUUCCAACCUACAAAC against HGSNAT | -0.666
AUAGUAACGAUCAACUCCA against NDUFA1 | 0.512
UAUGGGACAUCCUAAUCAC against KIAA0586 | -0.187

Sequence | seed-corrected z-score
ACUGUUAUCAGGAAAGUCC against PLCB2 | -0.539
AAUACUUGAAGGAAUAGGC against SUPT6H | -5.83
UAGAAUCCCACUGCGAUGC against TTYH3 | -0.966
AUAGAUCCUAAAGAACUGG against GPR141 | -0.531
AAAAGUCCUAGCAUAUUCC against ZER1 | 0.406
UAAAGUACUGUCGUCAAUG against STOX2 | -2.26
ACCUCUGCAUCUCUUGUUC against TCF23 | -2.43
UAUCUGUGCAGUUAAGAUG against LOC401220 | -0.155
UGUGAGAUCAGGAAUUGAC against TMEM65 | -0.934
AUCUGGACCACUAUUUCUU against RSPH9 | 0.909
UUCGAUUCCAAGCCUUACG against CCDC113 | 0.591
UCAGGCUCAACCACCAGCA against ESRRA | -1.16
UCUUGCAACAGAGCCCUGA against TESK1 | -0.681
UAGUUGUCCAACAUUGGUU against ZNF99 | -3.24
AUAAGGAUUACUAGUUUUG against CDK8 | 0.165
AAUCAGUCAGGUAAAUGCC against ENTPD1 | 0.248
UGCUGCUUCCCUAAGAUCC against ATG4A | 0.243
UAGAUUCUCGUGCACAGCC against KIFC3 | 0.0224
UAACUUUGUCUUUGGAUUC against SETD9 | 1.15
UCACAGAGCAGAUGGGUUC against PTPN7 | -0.424
UUUGAUAUGAUGUUCCACC against DDX50 | -0.378
AGUUGUCCAAUGCAGAUGU against ZDHHC24 | -0.264

Sequence | seed-corrected z-score
UUGGUAAACAUCUCCAGGC against TRIM63 | 1.24
UUGUCAAAAAGUCCUUUUG against GINS3 | 0.092
AAUUGUUCACUGACCAGGC against WNT8A | -0.645
AUAGUUCCUUUGACUAUGG against IKZF5 | -0.306
AGCAUUGUAAGUGACGUGC against KCNN2 | -2.24
UUGUUGAUCACUUUGACGG against IKZF3 | 0.604
UAAGUUCUUGUAUCUUCCC against ATP6V1G3 | 0.313
UUUCGGUUUCCACUUUUCC against NIPAL3 | 0.547
UUUUCAUCUGGUAAAAGGG against FAM13C | -1.06
UUUCUUCAAGGCAGUUUGC against SRGN | -1.36
UGCUUUUGGAGUGCUAUGG against ANKLE1 | -2.74
UGAUCUAUCUUAGUCGCUC against POLQ | -0.0262
AAGGGUAUUGGGAUUGAGC against MAP3K13 | 0.023
UAAGCACGAACAGUUAUAG against USP47 | 0.264
UGUUAAGUAGAAAAUAACC against CD83 | 0.552
UUGGAUACAAAGGAACAAC against DHX32 | -0.291
AAUGGUGUCAGUUCCUCUG against ETFA | 0.854
UGAGCAUUUAUUGUGAGUG against OR2T6 | -0.244
AAACUGGUAAUAUGAAUUC against IQSEC2 | 1.31
UUAUACACGAGGAAGAUGU against TMEM169 | -0.406
UCGAUUUUGAGAAUCAAUG against VPS45 | 0.271
AGUGAUGACAUUGAUAUCG against SYDE1 | 1.21

Reference: PubChem BioAssay AID1159506 (National Center for Advancing Translational Sciences (NCATS), 2015)
